# Data reported in PubChem BioAssay (EPA / NIEHS).
# Calls of active or inactive are those of the source. Rule for the calls: active = hit-call score of the fitted dose curve at least 0.9, where 1 is the maximum; inactive = score below 0.9.
# Read-out: Glutamate-cysteine ligase catalytic (GCLC), GCLC (gene 2729)
# Assay: LTEA_HepaRG_GCLC: Life Technologies and Expression Analysis (LTEA) Assay for Glutamate-cysteine ligase catalytic (GCLC) using HepaRG (AID 2283498)
# Settings: mRNA level, 48 h; actives raise or lower the signal
# Procedure, shortened: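 HepaRG, 48 h exposure, 8-pt half-log series from 100 uM, 0.5% DMSO vehicle; TaqMan qRT-PCR for GCLC mRNA, housekeeping-normalized; bidirectional curve fit vs DMSO baseline.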
Compound,outcome,AC50
Cc1c(COC(=O)[C@@H]2[C@H](/C=C(\Cl)C(F)(F)F)C2(C)C)cccc1-c1ccccc1,inactive,
Nc1c(Cl)c(Cl)nc(C(=O)O)c1Cl,inactive,
CC(C)NC(=O)N1CC(=O)N(c2cc(Cl)cc(Cl)c2)C1=O,inactive,
Cn1c(-c2ccccc2)cc(-c2ccccc2)[n+]1C,,82.3 µM (active)
COC(=O)c1c(C(F)F)nc(C(F)(F)F)c(C2=NCCS2)c1CC(C)C,inactive,
Clc1nc(Cl)nc(Nc2ccccc2Cl)n1,inactive,
COc1cc(OC)nc(NC(=O)NS(=O)(=O)c2ncccc2OCC(F)(F)F)n1,inactive,
Cc1cc(C)nc(Nc2ccccc2)n1,inactive,
O=c1n(Cl)c(=O)n(Cl)c(=O)n1Cl,inactive,
CSC(=O)c1c(C(F)F)nc(C(F)(F)F)c(C(=O)SC)c1CC(C)C,inactive,
C=C(C)CN(CC)c1c([N+](=O)[O-])cc(C(F)(F)F)cc1[N+](=O)[O-],inactive,
CCOc1cc(C(C)(C)C)ccc1C1COC(c2c(F)cccc2F)=N1 (configuration not stated),inactive,
O=C(Nc1ccccc1-c1ccc(Cl)cc1)c1cccnc1Cl,inactive,
COP(=O)(OC)O/C(C)=C/C(=O)N(C)C,inactive,
CC(C)Nc1nc(Cl)nc(NC(C)C)n1,inactive,
COP(=S)(OC)Oc1ccc([N+](=O)[O-])c(C)c1,inactive,
COP(=S)(OC)SCn1nnc2ccccc2c1=O,inactive,
C=CCOC(=O)C(C)(C)OC(=O)c1cc(-n2c(=O)cc(C(F)(F)F)n(C)c2=O)ccc1Cl,inactive,

Compound,outcome,AC50
CNC(=O)N(C)c1nnc(C(C)(C)C)s1,inactive,
CCSC(=O)N1CCCCCC1,inactive,
CC(C)C1(C)N=C(c2ncccc2C(=O)O)NC1=O (configuration not stated),inactive,
Nc1cnn(-c2ccccc2)c(=O)c1Cl,inactive,
CC(C)N1C(=O)N(c2ccccc2)CSC1=NC(C)(C)C,,81.8 µM (active)
COC(=O)NS(=O)(=O)c1ccc(N)cc1,inactive,
Nc1c(Cl)c(F)nc(OCC(=O)O)c1Cl,inactive,
Clc1cccc(C(Cl)(Cl)Cl)n1,inactive,
Cc1cnc(C2=NC(C)(C(C)C)C(=O)N2)c(C(=O)O)c1 (configuration not stated),inactive,
CS(=O)(=O)c1ccc(C(=O)C2C(=O)CCCC2=O)c([N+](=O)[O-])c1,inactive,
O=C(O)c1c(Cl)ccc2cc(Cl)cnc12,inactive,
COC(=O)NC(=S)Nc1ccccc1NC(=S)NC(=O)OC,inactive,
CNC(=O)Oc1cccc2ccccc12,inactive,
COC(=O)N(C(=O)N1CO[C@@]2(C(=O)OC)Cc3cc(Cl)ccc3C2=N1)c1ccc(OC(F)(F)F)cc1,inactive,
CC(C)Oc1cccc(NC(=O)c2ccccc2C(F)(F)F)c1,inactive,
CN=C=S,inactive,
CCC(C)n1c(=O)[nH]c(C)c(Br)c1=O (configuration not stated),inactive,
CO/N=C(/C1=NOCCO1)c1ccccc1Oc1ncnc(Oc2ccccc2Cl)c1F,inactive,

# Read-out: growth arrest and DNA damage 45 (GADD45G), GADD45G (gene 10912)
# Assay: LTEA_HepaRG_GADD45G: Life Technologies and Expression Analysis (LTEA) Assay for growth arrest and DNA damage 45 (GADD45G) using HepaRG (AID 2283499)
# Settings: mRNA level, 48 h; actives raise or lower the signal
# Procedure, shortened: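 Human hepatic HepaRG line treated 48 h with chemicals (eight concentrations, half-log steps from 100 uM); transcript induction or repression of GADD45G scored by qRT-PCR versus DMSO vehicle.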
Compound,outcome,AC50
Cc1c(COC(=O)[C@@H]2[C@H](/C=C(\Cl)C(F)(F)F)C2(C)C)cccc1-c1ccccc1,inactive,
Nc1c(Cl)c(Cl)nc(C(=O)O)c1Cl,inactive,
CC(C)NC(=O)N1CC(=O)N(c2cc(Cl)cc(Cl)c2)C1=O,,50 µM (active)
Cn1c(-c2ccccc2)cc(-c2ccccc2)[n+]1C,,50 µM (active)
COC(=O)c1c(C(F)F)nc(C(F)(F)F)c(C2=NCCS2)c1CC(C)C,inactive,
Clc1nc(Cl)nc(Nc2ccccc2Cl)n1,inactive,
COc1cc(OC)nc(NC(=O)NS(=O)(=O)c2ncccc2OCC(F)(F)F)n1,,0.19 µM (active)
Cc1cc(C)nc(Nc2ccccc2)n1,inactive,
O=c1n(Cl)c(=O)n(Cl)c(=O)n1Cl,inactive,
CSC(=O)c1c(C(F)F)nc(C(F)(F)F)c(C(=O)SC)c1CC(C)C,,65.3 µM (active)
C=C(C)CN(CC)c1c([N+](=O)[O-])cc(C(F)(F)F)cc1[N+](=O)[O-],inactive,
CCOc1cc(C(C)(C)C)ccc1C1COC(c2c(F)cccc2F)=N1 (configuration not stated),inactive,
O=C(Nc1ccccc1-c1ccc(Cl)cc1)c1cccnc1Cl,inactive,
COP(=O)(OC)O/C(C)=C/C(=O)N(C)C,inactive,
CC(C)Nc1nc(Cl)nc(NC(C)C)n1,inactive,
COP(=S)(OC)Oc1ccc([N+](=O)[O-])c(C)c1,inactive,
COP(=S)(OC)SCn1nnc2ccccc2c1=O,inactive,
C=CCOC(=O)C(C)(C)OC(=O)c1cc(-n2c(=O)cc(C(F)(F)F)n(C)c2=O)ccc1Cl,inactive,

Compound,outcome,AC50
CNC(=O)N(C)c1nnc(C(C)(C)C)s1,inactive,
CCSC(=O)N1CCCCCC1,inactive,
CC(C)C1(C)N=C(c2ncccc2C(=O)O)NC1=O (configuration not stated),inactive,
Nc1cnn(-c2ccccc2)c(=O)c1Cl,inactive,
CC(C)N1C(=O)N(c2ccccc2)CSC1=NC(C)(C)C,,76.1 µM (active)
COC(=O)NS(=O)(=O)c1ccc(N)cc1,inactive,
Nc1c(Cl)c(F)nc(OCC(=O)O)c1Cl,inactive,
Clc1cccc(C(Cl)(Cl)Cl)n1,inactive,
Cc1cnc(C2=NC(C)(C(C)C)C(=O)N2)c(C(=O)O)c1 (configuration not stated),inactive,
CS(=O)(=O)c1ccc(C(=O)C2C(=O)CCCC2=O)c([N+](=O)[O-])c1,inactive,
O=C(O)c1c(Cl)ccc2cc(Cl)cnc12,inactive,
COC(=O)NC(=S)Nc1ccccc1NC(=S)NC(=O)OC,inactive,
CNC(=O)Oc1cccc2ccccc12,inactive,
COC(=O)N(C(=O)N1CO[C@@]2(C(=O)OC)Cc3cc(Cl)ccc3C2=N1)c1ccc(OC(F)(F)F)cc1,inactive,
CC(C)Oc1cccc(NC(=O)c2ccccc2C(F)(F)F)c1,inactive,
CN=C=S,inactive,
CCC(C)n1c(=O)[nH]c(C)c(Br)c1=O (configuration not stated),,30.4 µM (active)
CO/N=C(/C1=NOCCO1)c1ccccc1Oc1ncnc(Oc2ccccc2Cl)c1F,,18.4 µM (active)
